Rows were chosen to be rich in hits. Some 2.3% of all compounds tested hit in one or more screens of this group.
ADAM10 inh = human ADAM10 inhibitors, primary screen, biochemical, QFRET, HTS; Disintegrin and metalloproteinase domain-containing protein 10 (Homo sapiens), O14672; recombinant ADAM10, EDANS/DABCYL FRET peptide cleavage, 3 h; inhibition, % at 7 µM; 370,000 tested, 0.62% active; AID 720582, 2013;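 active means inhibition above a per-campaign cutoff equal to the mean of compounds falling between control-based bounds plus 3 SD, cut at about 20% in these data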;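 further: 0% = DMSO wells while the 100% control is not disclosed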
KLK7 zymogen act = proKLK7 zymogen activators, primary screen, biochemical, fluorescence intensity; Kallikrein-7 (Homo sapiens), P49862; purified proKLK7, EDANS-DABCYL substrate fluorescence; 100% is mature enzyme control, 0% vehicle; activation, % at 7 µM; 370,000 tested, 0.9% active; AID 652039, 2013;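 active means activation above the mean of all tested compounds plus 3 SD, computed per campaign excluding outliers beyond control limits, cut at about 13% in these data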
V-ATPase pHluor = regulators of yeast V-ATPase proton pumping, primary screen, pHLuorin cytosolic pH fluorescence. S. cerevisiae. response, % at 10 µM. 350,000 tested, 0.37% active. AID 504577, 2011; in the data active means response mostly above about 7.3%, no sharp cut-off; inactive means mostly below about 5.4%; further: actives read high
ADAM17 inh = ADAM17 inhibitors, primary screen, biochemical, QFRET | Disintegrin and metalloproteinase domain-containing protein 17 (Homo sapiens), P78536 | recombinant ADAM17, EDANS/DABCYL FRET peptide cleavage | inhibition, % at 6.95 µM | 370,000 tested, 0.83% active | AID 720648, 2013;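 active means inhibition above the mean of compounds lying between control limits plus 3 SD, set per campaign, cut at about 8.5% in these data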;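 further: 0% = DMSO-only wells as the low control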
Target sequence (P78536 215-824 limits assumed): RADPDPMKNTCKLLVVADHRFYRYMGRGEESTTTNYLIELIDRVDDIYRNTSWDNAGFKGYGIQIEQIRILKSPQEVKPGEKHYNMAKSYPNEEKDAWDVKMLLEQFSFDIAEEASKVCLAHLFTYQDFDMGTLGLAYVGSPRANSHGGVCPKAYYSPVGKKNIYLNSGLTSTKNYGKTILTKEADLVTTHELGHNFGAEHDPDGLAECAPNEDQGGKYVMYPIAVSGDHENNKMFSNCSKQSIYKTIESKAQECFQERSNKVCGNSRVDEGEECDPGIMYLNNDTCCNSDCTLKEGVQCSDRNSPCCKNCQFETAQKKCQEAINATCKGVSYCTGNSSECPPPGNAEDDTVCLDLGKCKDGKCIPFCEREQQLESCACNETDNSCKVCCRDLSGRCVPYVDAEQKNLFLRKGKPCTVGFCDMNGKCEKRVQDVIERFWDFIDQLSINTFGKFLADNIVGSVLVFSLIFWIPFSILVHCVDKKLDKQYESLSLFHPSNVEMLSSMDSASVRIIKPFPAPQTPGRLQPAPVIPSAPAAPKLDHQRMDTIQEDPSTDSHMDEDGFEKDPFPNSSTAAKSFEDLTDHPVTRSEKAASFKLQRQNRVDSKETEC
ADAM10 confirm = human ADAM10 inhibitors, confirmation, biochemical, QFRET, triplicate | 2,100 tested, 1% active | ADAM10 QFRET peptide cleavage, EDANS fluorescence | inhibition, % at 6.95 µM | shares compounds with ADAM10 inh;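 active means inhibition above about 20% chosen separately for each screening run, limit read from the data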;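 further: 0% = DMSO wells and 100% = marimastat wells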
ADAM17 counter = ADAM17 inhibitors, counter-screen for ADAM10 exosite inhibitor project, biochemical, QFRET, high throughput | inhibition, % at 6.95 µM | 2,100 tested, 0.5% active | ADAM17 QFRET peptide cleavage, EDANS fluorescence | shares compounds with ADAM10 inh;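 active means mean triplicate inhibition above the solvent-only control wells' mean plus 3 SD, cut at about 12% in these data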;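 further: 0% = DMSO wells and 100% = marimastat wells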
* marks the source's active call; other numbers are inactive results; . = no result shown; ! = not active in a repeat.

SMILES	ADAM10 inh	KLK7 zymogen act	V-ATPase pHluor	ADAM17 inh	ADAM10 confirm	ADAM17 counter
Oc1ccc(Cl)c(CN2CCN(c3ncc(Cc4ccccc4)cn3)CC2)c1	25*	1	.	14*	5	3
Cc1cc(N2CCOCC2)nc(N2CCOCC2)c1C#N	-8	0	-1	-2	.	.
O=C(C1CCN(S(=O)(=O)c2cnc[nH]2)CC1)N1CCN(c2ccc([N+](=O)[O-])cc2)CC1	45*	0	1	2	-1	0
O=c1c(-c2ccc(Br)cc2)coc2c(CN3CCCCC3)c(O)ccc12	-408	9	1	-169	.	.
CC(C)c1cc(C(C)C)c(S(=O)(=O)N2CCC(C(=O)NCc3cccs3)CC2)c(C(C)C)c1	4	0	.	-1	.	.
CC(=O)Nc1ccc(-c2ccnc3c2CC(C)(C(=O)Nc2ccc(Cl)c(C(F)(F)F)c2)O3)cc1 (stereo not given)	20*	1	.	5	9	3
Cc1cc(C)c2c(=O)n3c(nc2c1)C(Cc1ccc(O)cc1)NC(=O)c1cc2ccccc2cc1-3 (stereo not given)	23*	-2	1	8	21*	8
CCOc1cccc(NC(=O)C2CC(=O)N(C)C(=Nc3cccc(F)c3)S2)c1 (stereo not given)	21*	0	6	6	4	1
CCOc1cc(/C=N/O)ccc1OS(=O)(=O)c1ccc(C)cc1	1	0	-1	8	.	.
Cc1ccc(-c2noc(CN(C(=O)C(c3ccccc3)c3ccccc3)C(C)C)n2)cc1	20*	0	1	5	2	1
Cc1ccccc1Nc1nc(Nc2ccccc2C)nc(SC2=NCCS2)n1	20*	0	1	7	6	2
CCS(=O)(=O)c1ccc2oc(Nc3ccc(C(C)(C)C)cc3)nc2c1	24*	0	1	6	1	0
CCOC(=O)Nc1ccc2c(c1)N(C(=O)OCCN(C)C)c1ccccc1CC2	51*!	0	-1	-11	2	0
CS(=O)(=O)N(CC(=O)Nc1ccccc1Sc1ccccc1)c1cccc(Br)c1	25*	0	-4	11*	12	4
O=S1(=O)c2ccc(N3CCSCC3)cc2Oc2ccccc2CN1Cc1cn(Cc2ccc(C(F)(F)F)cc2)nn1	20*	-1	.	-1	10	3
CCCNC(=O)c1cc(C2CCCCN2S(=O)(=O)c2ccccc2)on1 (stereo not given)	84*	-1	.	3	2	1
COc1cccc(CNC(=O)[C@H]2CCCN2C(=O)[C@H]2CCCN2C(=O)c2ccc(F)c(C(F)(F)F)c2)c1	-2	0	.	-6	.	.
COc1ccc(CNC(=O)N(C)C[C@@H]2OCc3ccccc3-c3c(n(C)c4ccccc34)C(=O)N([C@@H](C)CO)C[C@@H]2C)cc1	-7	0	.	-2	.	.
Nc1nc2c(ncn2[C@@H]2O[C@H](C(=O)N[C@H](Cc3ccccc3)C(=O)NCc3ccc4c(c3)OCO4)[C@@H](O)[C@H]2O)c(=O)[nH]1	-12	0	.	-3	.	.
NS(=O)(=O)c1ccc(OCCCN2CCC(C(O)(c3ccccc3)c3ccccc3)CC2)cc1	-9	-1	.	-4	.	.
CCC(CO)Oc1cc(NCc2ccc(Cl)cc2Cl)c2ncn(C(C)C)c2c1 (stereo not given)	22*	0	0	7	5	0
Cc1c[nH]c2cccc(-c3c(Cl)cccc3Cl)c12	7	1	.	2	.	.
O=C(Cc1noc2ccccc12)NNC(=S)Nc1ccccc1	20*	0	-6	6	5	1
Cc1ccc(S(=O)(=O)NC[C@@H]2C[C@H](c3ccccc3)ON2S(=O)(=O)c2ccc(C)cc2)cc1	16	.	.	7	.	.
C=CC(=O)NC1CCCCN(C)C1=O (stereo not given)	-4	0	.	-5	.	.
SMILES	ADAM10 inh	KLK7 zymogen act	V-ATPase pHluor	ADAM17 inh	ADAM10 confirm	ADAM17 counter
CC(OC(=O)C1CCN(c2ccc(C(F)(F)F)cn2)CC1)C(=O)Nc1ccc(S(N)(=O)=O)cc1 (stereo not given)	-7	0	2	-2	.	.
Cc1nc(-c2cccc(NS(=O)(=O)c3ccc4ccccc4c3)c2)cs1	26*	0	-1	8	8	2
CCN(CC)S(=O)(=O)c1cccc(-c2n[nH]c(=S)n2/N=C/c2ccc(OC(F)F)cc2)c1	20*	-1	-1	8	6	3
Cc1nn(C)c(C(=O)N/N=C/c2cccc(Oc3ccccc3)c2)c1Br	24*	0	-2	1	3	1
CCOc1ccc(CC(=O)NNC(=S)Nc2ccccc2)cc1Br	20*	0	-5	1	1	-1
CN1C(=O)c2ccc(N3CCCC3)cc2C1=O	-51	-34	1	-13	.	.
CC(=O)N[C@@H](Cc1c[nH]c2ccccc12)C(=O)OCc1cc(C(F)(F)F)cc(C(F)(F)F)c1	24*	0	-3	3	-1	-1
CN(CC(=O)NCc1ccc(F)cc1)CC(=O)Nc1ccc(Cl)c(C(F)(F)F)c1	23*	0	2	5	0	0
Cc1sc2ncnc(N3CCC(C(=O)NNC(=O)COc4ccc(Cl)cc4)CC3)c2c1C	21*	0	-1	2	1	0
O=C(NN=Cc1ccco1)C(=O)Nc1cccc(C(F)(F)F)c1	-1	1	.	-2	.	.
Nc1nc(N)c(-c2cccc(C(F)(F)F)c2)c(Cc2cccc(C(F)(F)F)c2)n1	37*	0	0	15*	1	0
CCN(CC)C(=O)C1CCCN(Cc2cccc(F)c2)C1 (stereo not given)	79*	-1	-2	-1	1	0
Cc1cc(C)nc(Nc2nc3ccccc3s2)n1	4	0	0	-5	.	.
CCCCC(=O)N(Cc1ccccc1)c1ccccc1C(=O)Nc1cc(OC)ccc1OC	-4	0	.	1	.	.
COC(=O)c1ccc(NC2CC(=O)N(c3ccccc3C)C2=O)cc1 (stereo not given)	-5	1	0	-5	.	.
COc1ccc(C2=NOC(C(=O)Nc3ccc4c(c3)OCO4)C2)cc1 (stereo not given)	22*	0	1	4	3	1
FC(F)(F)c1ccc(Cn2ccc3ccc(-c4ccc5ccn(Cc6ccc(C(F)(F)F)cc6)c5c4)cc32)cc1	-19	-7	.	-13	.	.
CCCn1c(COc2ccccc2)nc2ccccc21	-2	0	1	-2	.	.
COC(=O)CCC[C@H](C)[C@@H](NS(=O)(=O)c1ccc(C)cc1)C(C)(C)C	-6	0	.	-2	.	.
COc1ccc(S[C@]2(C(=O)N3CCCC3)CC(=O)N(c3ccsc3)[C@@H]2c2ccc(OC)cc2)cc1	7	0	.	6	.	.
CCCCC(=O)NC(=S)Nc1ccc(S(=O)(=O)N2CCCC2)cc1	72*	0	2	1	0	0
